Assay outcomes: PubChem, several laboratories
This is a sample that favours compounds with a hit; in the whole collection about 4% have one here.
ADAM10 inh: inhibits human ADAM10; O14672; recombinant ADAM10, EDANS/DABCYL FRET peptide cleavage, 3 h; inhibition, % at 7 µM; 370,000 tested, 0.62% active;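 active means inhibition above a per-campaign cutoff equal to the mean of compounds falling between control-based bounds plus 3 SD, cut at about 20% in these data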;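 further: 0% = DMSO wells while the 100% control is not disclosed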
Target sequence (O14672 214-748 limits assumed): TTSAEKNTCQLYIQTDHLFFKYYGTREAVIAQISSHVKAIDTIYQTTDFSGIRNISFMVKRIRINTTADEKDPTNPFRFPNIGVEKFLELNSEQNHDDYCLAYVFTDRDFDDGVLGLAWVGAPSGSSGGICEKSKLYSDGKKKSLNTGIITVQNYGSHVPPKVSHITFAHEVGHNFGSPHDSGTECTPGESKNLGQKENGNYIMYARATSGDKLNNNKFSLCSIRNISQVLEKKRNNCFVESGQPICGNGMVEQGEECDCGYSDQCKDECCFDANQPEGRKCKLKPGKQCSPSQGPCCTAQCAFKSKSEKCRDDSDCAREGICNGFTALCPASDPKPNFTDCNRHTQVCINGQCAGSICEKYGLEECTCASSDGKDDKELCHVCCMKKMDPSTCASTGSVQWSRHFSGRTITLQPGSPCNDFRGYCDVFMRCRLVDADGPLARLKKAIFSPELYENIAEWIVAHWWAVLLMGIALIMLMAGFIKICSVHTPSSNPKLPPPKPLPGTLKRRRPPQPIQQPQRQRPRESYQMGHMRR
aDG glyco up: increases alpha dystroglycan glycosylation; Pro5-aDG cells, alpha-DG glycosylation AlphaScreen (IIH6); 0% Pro5, 100% B10-LARGE cell signal; activation, % at 10 µM; 360,000 tested, 0.22% active;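 active means activation of at least 8% versus controls, or a plate z-score of at least 8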;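 further: Pro5 are CHO cells carrying HIG-tagged alpha-DG that lacks glycosylation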
ADAM17 inh: inhibitors of human ADAM17; 370,000 tested, 0.83% active; inhibition, % at 6.95 µM; AID 720648; recombinant ADAM17, EDANS/DABCYL FRET peptide cleavage; P78536;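 active means inhibition above the mean of compounds lying between control limits plus 3 SD, set per campaign, cut at about 8.5% in these data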;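 further: 0% = DMSO-only wells as the low control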
FAS-TE inh: blocks the thioesterase domain of human fatty acid synthase; P49327; recombinant FAS-TE, OMFH fluorogenic substrate, fluorescence endpoint; inhibition, % at 15 µM; 360,000 tested, 0.67% active;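 active means compounds whose normalised, plate-corrected inhibition of enzyme fluorescence in the single-dose primary screen is 50% or more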;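 further: 0% = DMSO with enzyme and 100% = substrate without enzyme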
GRIN3A LBD mod: modulators (binders) of human NR3A ligand-binding domain; NR3A LBD differential scanning fluorimetry, Tm shift; 0% = protein alone, 100% = glycine-bound protein; Tm shift relative to glycine control, % at 25 µM; 340,000 tested, 2.5% active; AID 1259313;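 active means melting temperature shift of at least 10% of the positive control shift, at one fixed dose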
Numbers without * were called inactive; x = no result given.

SMILES	ADAM10 inh	aDG glyco up	ADAM17 inh	FAS-TE inh	GRIN3A LBD mod
O=C(CCSCc1ccccc1Cl)NC1CCCC1	-4	0	-3	-6	-9
O=C(c1ccc(Cl)cc1)c1cc([N+](=O)[O-])ccc1N1CCOCC1	5	0	3	41	6
S=C(NNC(=S)Nc1ccccc1)Nc1ccccc1	6	0	3	-6	35*
Cc1nc2c(c(C)nn2-c2ccccc2)c(C)c1CCC(=O)NCCCOC(C)C	-150	0	-72	-1	-2
Cc1cccc(C2(c3cccc(C)c3)CC2C(=O)Nc2ccc([N+](=O)[O-])cc2O)c1 (configuration not stated)	19	0	4	-16	15*
c1ccc(C2CC(c3ccccc3)n3ncnc3N2)cc1 (configuration not stated)	-8	0	-4	-2	-1
O=C1c2ccccc2CCC12N=NCC2c1ccc(Br)cc1 (configuration not stated)	-2	0	0	9	11*
CCc1nc2c(OCCOc3ccc(F)cc3)cccn2c1N(C=O)Cc1ccc(OC)cc1	-9	0	-2	16	x
CC1CCc2c(sc(/N=C/c3cccnc3)c2C(N)=O)C1 (configuration not stated)	-11	0	-5	1	11*
CC(=O)Nc1ccc2nc(SCC(=O)Nc3ccc(N4CCOCC4)c(Cl)c3)sc2c1	-4	0	-2	-1	25*
COc1ccc(NC(=S)NC(NC(=O)c2ccccc2Cl)C(Cl)(Cl)Cl)c([N+](=O)[O-])c1 (configuration not stated)	3	0	3	18	10
CCC(C)[C@@H](NC(=O)OC(C)(C)C)c1nnc(S(=O)(=O)Cc2cccc(C)c2)o1 (some centres not stated)	4	0	0	60*	12*
O=C(OCC(=O)C12CC3CC(CC(C3)C1)C2)c1ccc(O)cc1O	6	0	3	18	29*
CCCc1cc(-c2n[nH]c(=S)n2-c2cccc(C)c2)cs1	8	0	7	2	14*
O=C(CN1C(=O)C2CC=CCC2C1=O)Nc1ccc(S(=O)(=O)Nc2ncccn2)cc1 (configuration not stated)	4	0	-2	-1	0
CCn1nc(C)c(CN2CCC(C(=O)Nc3cccc(-c4cccc(F)c4)c3)CC2)c1C	-1	8.0*	-4	-4	0
COc1ccccc1NC(=O)c1ccc2c(c1)OCO2	6	0	0	-3	0
COc1ccc(Nc2nc(NCc3ccco3)nc(N/N=C/c3ccc(O)cc3)n2)cc1	3	-1	4	9	19*
O=C(Nc1cccc(C(=O)N2CCOCC2)c1)c1cccnc1	6	0	1	-6	11*
O=C1c2ccccc2C(=O)N1CCc1c[nH]c2ccccc12	5	0	5	14	0
CCOc1ccc(NC(=O)CN(C)C(=O)Cc2c[nH]c3ccccc23)cc1OCC	-17	0	-8	-7	-1
CC1CCCC/C1=N\Nc1ccc(S(N)(=O)=O)cc1[N+](=O)[O-] (configuration not stated)	-2	1	3	2	-6
CNC(=O)c1ccccc1S(=O)(=O)c1ccccc1C#N	4	0	4	-2	11*
N#Cc1cccc(NS(=O)(=O)c2ccc(S(=O)(=O)N3CCOCC3)cc2)c1	-14	0	-8	-6	1
O=C(Nc1ccc(OCc2ccccc2)cc1)Nc1cccnc1	0	0	2	-3	15*
SMILES	ADAM10 inh	aDG glyco up	ADAM17 inh	FAS-TE inh	GRIN3A LBD mod
Cc1ccc(CC(=O)Nc2cc(C)on2)cc1	x	0	x	3	-1
Cc1ccc(C(=O)Nc2nc3ccccc3s2)s1	-13	0	-8	4	18*
COc1cccc(NC(=O)CC(=O)c2ccc([N+](=O)[O-])cc2)c1	11	0	4	41	17*
CCOC(=O)/C=c1\s/c(=C(\C#N)C(=O)NC)n(-c2ccccc2)c1=O	-5	0	-2	-5	4
O=C(Nc1ccc2oc(-c3ccccc3Cl)nc2c1)c1cncc(Br)c1	-3	0	-4	-3	12*
Clc1ccc2c(c1)nc1n2CCCC1	6	0	1	-4	15*
CC(C)COP(=O)(OCC(C)C)C(Nc1ccccc1)c1ccc2c(c1)OCO2 (configuration not stated)	5	0	-1	18	5
O=C(Nc1ccc(S(=O)(=O)N2CCOCC2)cc1)c1nn(-c2ccc(F)cc2)ccc1=O	7	0	-1	0	-1
O=C(Nc1ccc(S(=O)(=O)N2CCOCC2)cc1)c1ccc([N+](=O)[O-])s1	1	0	1	-3	29*
Cc1cc(Cl)c(OCCOCCN2CCC(C)CC2)c(Br)c1	2	1	2	-9	17*
CC(C)[C@H](NC(=O)c1ccco1)C(=O)OCC(=O)Nc1ccc(F)cc1	-4	0	1	-10	-2
COc1cccc2oc3cc(C#CC4(O)CCCCC4)ccc3c(=O)c12	-248	0	-65	0	-5
CCOC(=O)c1c(NC(=S)Nc2ccccc2)sc2c1CC(C)(C)SC2	-30	-1	-6	17	13*
CCOc1ccc(Br)cc1C(=O)N/N=C/c1c[nH]c2ccccc12	-31	0	-11	2	10*
O=C(Nc1ccncc1)c1ccc(Cl)c(S(=O)(=O)N2CCCCC2)c1	-15	4	3	1	3
CCc1ccc(NC(=O)CSc2ccc(-c3cccnc3)nn2)cc1	3	0	-1	4	-1
C[C@H](CO)N1C[C@H](C)[C@@H](CN(C)Cc2ccc(-c3ccccc3)cc2)Oc2ncc(C#C[C@@H](C)O)cc2C1=O	-1	0	6	2	x
CC(C)(C)C(=O)CN1CCN(S(=O)(=O)c2ccc(F)cc2)CC1	-1	0	-6	-9	12*
COc1ccc(C)cc1NC(=O)CSc1ccc(-c2ccccn2)nn1	3	2	-4	9	-1
C=CCc1cccc(/C=N/NC(=O)CCC(=O)Nc2ccc(C)cc2)c1O	-5	1	-3	-10	14*
Cc1ccccc1-c1nnc(SCc2ccccc2F)o1	-3	0	-2	23	10*
C/C(=N\NC(=O)c1ccc(F)cc1)c1ccccn1	0	0	-2	2	12*
Cc1ccc(C(=O)Nc2nc3nc(-c4ccccc4)cc(=O)n3[nH]2)cc1	-3	0	-5	-7	1
Fc1ccc(CN2CCSCC2)cc1F	1	0	3	-4	0
O=C1c2ccccc2C(=O)N1CCCCN(C(=O)c1ccco1)c1ccc(Cl)cc1	5	1	-3	16	-3
O=[N+]([O-])c1ccc(N2CCN(S(=O)(=O)c3cnc[nH]3)CC2)cc1	0	0	0	-36	10*
